In PubChem BioAssay (NCI):
Compounds without any hit were thinned out: in the full panel of roughly 79,000, 15% have a hit. Activity calls are given as the source filed them. Cut-off read from the data, not from the text of the source: active = growth inhibition above about 70%; inactive = the rest.

Tests used:
[1] = NCI Yeast Anticancer Drug Screen. Data for the rad52 strain (AID 147);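 note: 0% = growth of vehicle-treated control cultures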; conditions: S. cerevisiae rad52 mutant growth inhibition, active compounds read high
Outline: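 Vehicle-treated cultures served as the reference for growth inhibition of compound-exposed yeast bearing a DNA repair mutation.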

[2] = NCI Yeast Anticancer Drug Screen. Data for the wt1 strain (AID 149);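 note: 0% = growth of vehicle-treated wt1 cultures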; conditions: S. cerevisiae wt1 strain (SPY 50644) growth inhibition, active compounds read high
Outline: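 wt1 strain grown with compound or vehicle; inhibition taken from the growth difference.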

[3] = NCI Yeast Anticancer Drug Screen. Data for the rad50EPP+ strain (AID 151);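 note: 0% = growth of vehicle-treated control cultures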; conditions: S. cerevisiae rad50 mutant strain, active compounds read high
Outline: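 In this screen, rad50EPP+ yeast were exposed to compounds. Growth inhibition was scored against vehicle-treated controls.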

[4] = NCI Yeast Anticancer Drug Screen. Data for the rad50 strain (AID 155);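 note: 0% = growth of vehicle-only cultures of the same strain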; conditions: S. cerevisiae rad50 strain growth inhibition, active compounds read high
Outline: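 DNA repair mutant yeast, compound exposure, growth read-out; inhibition is taken relative to vehicle.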

[5] = NCI Yeast Anticancer Drug Screen. Data for the mec2-1 strain (AID 157); conditions: S. cerevisiae mec2-1 strain, active compounds read high
Outline: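 Vehicle-treated cultures served as reference for growth inhibition of compound-exposed mec2-1 yeast.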

[6] = NCI Yeast Anticancer Drug Screen. Data for the CLN2oe strain (AID 163);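 note: 0% = growth of vehicle-only control cultures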; conditions: S. cerevisiae CLN2oe strain, active compounds read high
Outline: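 Inhibition relative to vehicle-treated yeast is reported. Cells: strain with genetic alteration in cell-cycle control, grown with compound.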

[7] = NCI Yeast Anticancer Drug Screen. Data for the cln2 rad14 strain (AID 165);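 note: 0% = growth equal to vehicle treated cultures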; conditions: S. cerevisiae cln2 rad14 strain, active compounds read high
Outline: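 Each compound was tested on cln2 rad14 yeast. Inhibition of growth was calculated against vehicle-exposed controls.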

[8] = NCI Yeast Anticancer Drug Screen. Data for the bub3 strain (AID 167); conditions: S. cerevisiae bub3 mutant strain, active compounds read high
Outline: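 In this screen, a yeast mutant lacking normal mitotic checkpoint function is challenged with compound. Relative growth versus vehicle gives the inhibition value.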

[9] = NCI Yeast Anticancer Drug Screen. Data for the wt2 strain (AID 169);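 note: 0% = growth of vehicle-treated yeast cultures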; conditions: S. cerevisiae wt2 strain growth inhibition, active compounds read high
Outline: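 Inhibition of yeast growth was determined after compound treatment, normalised to controls receiving only vehicle.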

[10] = NCI Yeast Anticancer Drug Screen. Data for the sgs1 strain (AID 173);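 note: 0% = growth of vehicle-only control cultures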; conditions: S. cerevisiae sgs1 mutant, active compounds read high
Outline: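 Screen format: yeast with repair or checkpoint alterations, compound exposure, growth read relative to vehicle.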

[11] = NCI Yeast Anticancer Drug Screen. Data for the mlh1 rad18 strain (AID 175); conditions: S. cerevisiae mlh1 rad18 strain growth inhibition, active compounds read high
Outline: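 Vehicle-treated cultures served as the reference for growth inhibition in a yeast strain carrying DNA damage repair alterations exposed to each compound.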

[12] = NCI Yeast Anticancer Drug Screen. Data for the rad18 strain (AID 177); conditions: S. cerevisiae rad18 mutant growth inhibition, active compounds read high
Outline: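 Test articles were incubated with altered yeast defective in DNA damage repair. Results are given as inhibition of growth versus vehicle.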

[13] = NCI Yeast Anticancer Drug Screen. Data for the rad14 strain (AID 159);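 note: 0% = growth of vehicle-treated control cultures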; conditions: S. cerevisiae rad14 strain growth inhibition, active compounds read high
Outline: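 DNA repair-defective yeast, compound-exposed; % growth inhibition derived by comparison with vehicle-treated controls.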

[14] = NCI Yeast Anticancer Drug Screen. Data for the sgs1 mgt1 strain (AID 161);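 note: 0% = growth of cultures given vehicle only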; conditions: S. cerevisiae sgs1 mgt1 strain, active compounds read high
Outline: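 Test agents were incubated with a DNA-repair-mutant yeast strain. Growth was then read and compared against vehicle-treated controls.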

[15] = NCI Yeast Anticancer Drug Screen. Data for the mlh1 strain (AID 171);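 note: 0% = growth of vehicle-treated control cultures of the same strain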; conditions: S. cerevisiae mlh1 strain growth inhibition, active compounds read high
Outline: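 Vehicle-normalised growth inhibition of a repair- or checkpoint-altered yeast strain following compound treatment.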

[16] = at 5.0 µM (retest, dose inferred, filed as 0.5)
[17] = at 50.0 µM (retest, dose inferred, filed as 5.0)

Measured: growth inhibition

Cc1cc(C)c(N2C(=O)CC(Sc3ccccc3N)C2=O)c(C)c1 (stereo not drawn)
active: [7]; [17] 76% | [8]; [17] 91%
inactive: [1]; at 1.2 µM -27% | [1]; at 3.7 µM -20% | [1]; at 11.0 µM -31% | [1]; at 33.0 µM -14% | [1]; at 100.0 µM -22% | [2]; at 1.2 µM -53% | [2]; at 3.7 µM -52% | [2]; at 11.0 µM -58% | [2]; at 33.0 µM -62% | [2]; at 100.0 µM -45% | [3]; at 1.2 µM -15% | [3]; at 3.7 µM -13% | [3]; at 11.0 µM -16% | [3]; at 33.0 µM -11% | [3]; at 100.0 µM 1% | [4]; at 1.2 µM -34% | [4]; at 3.7 µM -30% | [4]; [16] 37% | [4]; at 11.0 µM -33% | [4]; at 33.0 µM -42% | [4]; [17] 41% | [4]; at 50.0 µM 30.1% | [4]; at 100.0 µM -27% | [5]; at 1.2 µM -42% | [5]; at 3.7 µM -44% | [5]; [16] 45% | [5]; at 11.0 µM -45% | [5]; at 33.0 µM -36% | [5]; [17] 48% | [5]; at 50.0 µM 48.5% | [5]; at 100.0 µM -24% | [6]; at 1.2 µM -16% | [6]; at 3.7 µM -11% | [6]; at 11.0 µM -2% | [6]; at 33.0 µM 14% | [6]; at 100.0 µM -2% | [7]; [16] 34% | [7]; at 50.0 µM 6.4% | [8]; at 1.2 µM -48% | [8]; at 3.7 µM -43% | [8]; [16] -26% | [8]; at 11.0 µM -51% | [8]; at 33.0 µM -48% | [8]; at 50.0 µM 51.6% | [8]; at 100.0 µM -51% | [9]; at 1.2 µM -14% | [9]; at 3.7 µM -19% | [9]; at 11.0 µM -1% | [9]; at 33.0 µM -8% | [9]; at 100.0 µM 19% | [10]; at 1.2 µM -37% | [10]; at 3.7 µM -41% | [10]; at 11.0 µM -34% | [10]; at 33.0 µM -28% | [10]; at 100.0 µM -21% | [11]; [16] 24% | [11]; [17] 44% | [11]; at 50.0 µM 34.3% | [12]; at 1.2 µM -54% | [12]; at 3.7 µM -45% | [12]; at 11.0 µM -38% | [12]; at 33.0 µM -47% | [12]; at 100.0 µM -44%

O/N=C/C1c2ccccc2-c2ccccc21
inactive: [1]; at 1.2 µM 0% | [1]; at 3.7 µM 6% | [1]; at 11.0 µM 20% | [1]; at 33.0 µM 58% | [2]; at 1.2 µM -4% | [2]; at 3.7 µM -4% | [2]; at 11.0 µM -7% | [2]; at 33.0 µM 20% | [2]; at 100.0 µM 49% | [4]; at 1.2 µM -1% | [4]; at 3.7 µM -6% | [4]; [16] -199% | [4]; at 11.0 µM 24% | [4]; at 33.0 µM 62% | [4]; [17] 58% | [4]; at 50.0 µM 56.2% | [5]; at 1.2 µM 3% | [5]; at 3.7 µM 1% | [5]; [16] -53% | [5]; at 11.0 µM -15% | [5]; at 33.0 µM 21% | [5]; [17] -13% | [13]; at 1.2 µM -1% | [13]; at 3.7 µM -1% | [13]; at 11.0 µM 9% | [13]; at 33.0 µM 51% | [14]; [16] -59% | [14]; [17] 30% | [14]; at 50.0 µM 50.8% | [6]; at 1.2 µM -3% | [6]; at 3.7 µM -3% | [6]; at 11.0 µM -6% | [6]; at 33.0 µM 2% | [6]; at 100.0 µM 53% | [7]; [16] -57% | [7]; [17] 8% | [8]; at 1.2 µM -6% | [8]; at 3.7 µM -2% | [8]; [16] -70% | [8]; at 11.0 µM -7% | [8]; at 33.0 µM 0% | [8]; [17] -15% | [8]; at 100.0 µM 59% | [9]; at 1.2 µM -1% | [9]; at 3.7 µM -2% | [9]; at 11.0 µM -3% | [9]; at 33.0 µM 22% | [15]; at 1.2 µM 4% | [15]; at 3.7 µM -6% | [15]; at 11.0 µM -3% | [15]; at 33.0 µM 18% | [15]; at 100.0 µM 64% | [10]; at 1.2 µM 0% | [10]; at 3.7 µM -2% | [10]; at 11.0 µM 0% | [10]; at 33.0 µM 44% | [11]; [16] -102% | [11]; [17] 39% | [12]; at 1.2 µM 2% | [12]; at 3.7 µM 11% | [12]; at 11.0 µM 44%
active: [1]; at 100.0 µM 97% | [4]; at 100.0 µM 97% | [5]; at 50.0 µM 99% | [5]; at 100.0 µM 72% | [13]; at 100.0 µM 96% | [7]; at 50.0 µM 96% | [8]; at 50.0 µM 98.8% | [9]; at 100.0 µM 70% | [10]; at 100.0 µM 88% | [11]; at 50.0 µM 97.3% | [12]; at 33.0 µM 74% | [12]; at 100.0 µM 97%
